According to PubChem BioAssay (NCI):
About 83,000 compounds went through this panel and 20% of them were active in at least one assay; those are over-represented in the sample as a whole.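 Compound tested at a single concentration for 48 hours in 96-well plates; a percent growth value below 10 was scored as active.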 Values without a mark were called inactive. The source made the active and inactive calls.

Each compound was assayed on OVCAR-3 ovarian (assay: NCI-60 one-dose screen, 48 h (100 = growth as untreated, 0 = no growth, -100 = all killed)). Settings: 10 µM unless noted.
Description: Growth inhibition of the OVCAR-3 human tumor cell line is measured as a screen for anti-cancer activity. Cells are grown in 96 well plates and exposed to the test compound for 48 hours. Compounds are tested at a single concentration, which is 10^-5 M for most compounds. The reported endpoint is percent growth (GI% or GIPRCNT), where numbers from 0 - 100% represent growth inhibition, and numbers from -100% - 0 represent cell death. For example, a value of 40 represents 60% growth inhibition. A value of 0 means no net growth occurred over the course of the experiment. A value of -40 indicates 40% of cells at the beginning of the experiment died by the end of the experiment. A value of -100 means all cells are dead at the end of the experiment.
NCI-60 Human Tumor Cell Lines Screen was performed using the standard one-dose NCI protocol, which is described in more detail at https://dtp.cancer.gov/discovery_development/nci-60/default.htm.
Compounds with GIPRCNT values below 10 were considered active. Activity score was based on GIPRCNT using the following formula: […]
Score is 0 for GIPRCNT values of 100 or above, 50 for GIPRCNT values of 0, and 100 for GIPRCNT values of -100.

Compound | growth
C=C(C)[C@@H]1CC[C@]2(COC)CC[C@]3(C)[C@H](CC[C@@H]4[C@@]5(C)CCCNC(C)(C)[C@@H]5CC[C@]43C)[C@@H]12 | 80.9%
Cc1ccc(S(=O)(=O)N(CC[C@@H]2C[C@H]2c2cc3ccccc3o2)S(=O)(=O)c2ccc(C)cc2)cc1 | 108%
Cn1ccnc1C(=O)/C=C/c1ccc(NC(=O)c2ccc(F)cc2)cc1 | 17.9%
COc1ccc(NC(=O)Nc2ccc3c(ccn3C(=O)c3cccc(F)c3)c2)cc1 | 13.5%
CCN1CCN(C(=O)[C@]23CCC(C)(C)C[C@H]2C2=CC[C@@H]4[C@@]5(C)Cc6c([nH]c7ccccc67)C(C)(C)[C@@H]5CC[C@@]4(C)[C@]2(C)CC3)CC1 | 106%
CC/C(=C/c1cc(OC)ccc1O)c1ccc2cc(OC)ccc2[o+]1 | 20.7%
Cc1ccc(NC(=S)NNC(=S)Nc2ccc(C)cc2)cc1 | 127%
CNC(=O)c1c(NC(=O)c2ccccc2C(F)(F)F)sc2c1CCC(=O)C2 | 11.2%
CCCC(=O)NC(c1cccnc1)c1cc(C(C)(C)C)c2cccnc2c1O (stereo not given) | 12.4%
C=C(C=O)[C@@H]1CC[C@]2(C)[C@H](C(=O)C=C3[C@H]4C[C@](C)(C(=O)OC)CC[C@]4(C)CC[C@]32C)[C@@]1(C)CCC#N | -47.2% (active)
O=C(CSc1nc2ccccc2c(=O)n1-c1ccccc1)Nc1ccc(-c2nc3ccc([N+](=O)[O-])cc3[nH]2)cc1 | 63.6%
COc1cc(OC)c(/C=C/S(=O)(=O)Cc2ccc(OC)c(NCC(=O)NO)c2)c(OC)c1 | 2.98% (active)
COc1cc(OC)c(/C=C/S(=O)(=O)Cc2ccc(OC)c(NC(=O)CCC(=O)NO)c2)c(OC)c1 | 6.69% (active)
COc1cc(Nc2c(C#N)cnn3cc(-c4cnn(CC(C)(C)O)c4)cc23)ccc1Cl | 57.6%
C=C1CC[C@@H]2[C@](C)(CO)[C@H](O)CC[C@@]2(C)[C@@H]1C/C(O)=C1\CCOC1=O | 93.2%
COc1c(N2CC3CCCNC3C2)c(F)cc2c(=O)c(C(=O)N/N=C/c3ccc4c(c3)OCO4)cn(C3CC3)c12 (stereo not given) | 29.4%
CN1CCN(c2ccc(/C=N/n3cnc4oc(-c5ccccc5)cc4c3=N)cc2)CC1 | 90.2%
COc1ccc(NC(=O)CSc2nnc(-c3ccc4nc(-c5ccc(OC)c(OC)c5)[nH]c4c3)o2)cc1OC | 108%
CC/C(=C/c1c(O)cccc1OC)c1ccc2c(OC)cccc2[o+]1 | 109%
N/C(=N\C(N)=N\c1nc2ccccc2s1)c1ccc2ccccc2c1 | 109%

Compound | growth
COc1cc2nc(Cl)nc(Nc3cccc(C4=Nc5c(N)nc(N)nc5NC(c5ccccc5)C4)c3)c2cc1OC (stereo not given) | 77.7%
CNC(=O)c1cc(-n2ccc3cc(NC(=O)Nc4ccc(N5CCOCC5)c(C(F)(F)F)c4)ccc32)ccn1 | 76.4%
O=C(NCCN1CCCC1)c1ccc(-c2nc3ccc4[nH]ncc4c3c3c2CCCC3)cc1 | 1.47% (active)
Cc1ccc(C2=NN(C)C(=O)C3(CCCC3)C2)cc1 | 110%
Cn1ccnc1C(=O)/C=C/c1ccc(NC(=O)c2c(F)c(F)c(F)c(F)c2F)cc1 | 107%
CNc1ncc2cc(-c3ccc(-c4ncccc4F)cc3Cl)c(=O)n(CC3OCC(N)CO3)c2n1 (stereo not given) | 90.7%
NS(=O)(=O)c1ccc(Nc2nc(N/N=C/c3ccc(Cl)cc3)nc(Nc3ccccc3)n2)cc1 | 70.4%
O=C(CNc1nc(-c2cccc([N+](=O)[O-])c2)cs1)Nc1cccc([N+](=O)[O-])c1 | 5.33% (active)
CCOc1ccccc1NC1=C(Cl)C(=O)c2nc(C)ccc2C1=O | -98.9% (active)
CCn1c(SCC(=O)Nc2cccc(C(=O)/C=C/c3ccc(C)cc3)c2)nc2ccccc2c1=O | 43.9%
Cc1ccc(NC(=O)CNc2cc(C(N)=O)cc(F)c2C)c(Cl)c1 | 111%
CC(=O)O[C@@H]1C(=O)N(c2cnccn2)[C@H]1c1ccccc1[N+](=O)[O-] | 2.08% (active)
COc1ccccc1NCc1cccn1Cc1ccc(F)cc1 | 112%
COC(=O)C[Se]C(=O)Cc1c(C)n(C(=O)c2ccc(Cl)cc2)c2ccc(OC)cc12 | 44.7%
C=CC(=O)N1CC=C(c2cc3c(N[C@H](C)c4ccccc4)ncnc3[nH]2)CC1 | 70.3%
C#Cc1nc(C(=O)NCCC(=O)Nc2ccc(NC(=O)c3ccc(/C=C/C(=O)c4nccn4C)cc3)cc2)cs1 | -11.5% (active)
O=C(/C=C/c1ccc(F)cc1)c1ccc(O)cc1 | 83.6%
N#Cc1cccc(CN2CCC3=C(C2)C(=O)N(Cc2ccc(Cl)cc2)C2=NCCN23)c1 | 23.4%
COc1ccc(C2CC(c3ccc(Nc4nc(NCCO)nc(N5CCOCC5)n4)cc3)=Nc3c(N)nc(N)nc3N2)cc1 (stereo not given) | 101%
CNC(=O)c1cc(-c2ccc(NS(=O)(=O)c3ccc(C)cc3)cc2)nc2cccnc12 | 111%
